From PubChem BioAssay AID1159580 (chemical genetic matrix, 2015)
“And” between values parts separate entries of the source, which are not always exact repeats. Identical values can stand only once. About 2,000 (36%) of roughly 5,500 compounds were called active. About 18% were inconclusive and are not listed. No stated cut-off is given here; in the data, active means normalized growth mostly below about 0.91 (no sharp cut-off); inconclusive means no clear call, values can overlap the other calls; inactive means mostly above about 0.92. Some of the results follow.

Experiment: chemical genetic growth profiling, strain panel (AID 1159580);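 further: tested at 20 µM; growth read once vehicle control cultures reached saturation at 30 °C; 1 = growth at the plate median or of vehicle wells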
Conditions: S. cerevisiae deletion strains, growth OD

Measured: normalized growth

CC1(C)CC2C1CC[C@]1(CBr)CCC3C(CC(=O)O)C(=O)O[C@@]32C1 (stereo partly specified)
inactive: locus YAL021C, strain ccr4, stronger effect = lower value 0.992 | locus YAL026C, strain drs2, stronger effect = lower value 1.02 | locus YAL030W, strain snc1, stronger effect = lower value 1.01 | locus YBL061C, strain skt5, stronger effect = lower value 1.01 | locus YBR009C, strain hhf1, stronger effect = lower value 1.03 | locus YBR021W, strain FUR4, stronger effect = lower value 1.01 | locus YBR023C, strain chs3, stronger effect = lower value 1.01 | locus YBR171W, strain sec66, stronger effect = lower value 1.01 | locus YBR229C, strain ROT2, stronger effect = lower value 0.958 | locus YBR231C, strain swc5, stronger effect = lower value 1.01 | locus YBR279W, strain paf1, stronger effect = lower value 1.01 | locus YCL011C, strain gbp2, stronger effect = lower value 1.01 | locus YCL016C, strain dcc1, stronger effect = lower value 1.01 | locus YCL029C, strain bik1, stronger effect = lower value 0.985 | locus YCL061C, strain MRC1, stronger effect = lower value 1.01 | locus YCL069W, strain vba3, stronger effect = lower value 1.01 | locus YCR088W, strain abp1, stronger effect = lower value 1.01 | locus YDL005C, strain med2, stronger effect = lower value 1 | locus YDL035C, strain GPR1, stronger effect = lower value 0.984 | locus YDL040C, strain nat1, stronger effect = lower value 1.01 | locus YDL074C, strain BRE1, stronger effect = lower value 1 | locus YDL101C, strain DUN1, stronger effect = lower value 1 | locus YDL134C, strain PPH21, stronger effect = lower value 1.05 | locus YDL185W, strain tfp1, stronger effect = lower value 0.971 | locus YDL192W, strain arf1, stronger effect = lower value 0.976 | locus YDR001C, strain nth1, stronger effect = lower value 1.01 | locus YDR069C, strain doa4, stronger effect = lower value 1.02 | locus YDR101C, strain arx1, stronger effect = lower value 0.98 | locus YDR137W, strain rgp1, stronger effect = lower value 0.997 | locus YDR150W, strain NUM1, stronger effect = lower value 1 | locus YDR159W, strain sac3, stronger effect = lower value 1.03 | locus YDR162C, strain NBP2, stronger effect = lower value 0.976 | locus YDR195W, strain ref2 1 | locus YDR297W, strain sur2, stronger effect = lower value 1.01 | locus YDR318W, strain mcm21, stronger effect = lower value 0.989 | locus YDR334W, strain swr1, stronger effect = lower value 1.01 | locus YDR335W, strain msn5, stronger effect = lower value 1.02 | locus YDR388W, stronger effect = lower value 1 | locus YDR392W, strain spt3, stronger effect = lower value 0.968 | locus YDR502C, strain sam2, stronger effect = lower value 1.03 | locus YEL003W, strain gim4, stronger effect = lower value 1.02 | locus YEL037C, strain rad23, stronger effect = lower value 1.01 | locus YEL061C, strain CIN8 (second series), stronger effect = lower value 1.01 | locus YEL061C, strain CIN8, stronger effect = lower value 0.978 | locus YER015W, strain faa2, stronger effect = lower value 1 | locus YER016W, strain bim1, stronger effect = lower value 1.02 | locus YER110C, stronger effect = lower value 0.984 | locus YER111C, strain swi4, stronger effect = lower value 1.01 | locus YER155C, strain BEM2 (second series), stronger effect = lower value 1.04 | locus YER155C, strain BEM2, stronger effect = lower value 0.986 | locus YER167W, strain BCK2, stronger effect = lower value 0.993 | locus YFR010W, strain ubp6, stronger effect = lower value 1.01 | locus YGL078C, strain dbp3, stronger effect = lower value 1.04 | locus YGL086W, strain mad1, stronger effect = lower value 1 | locus YGL167C, strain pmr1, stronger effect = lower value 1.01 | locus YGL173C, strain kem1, stronger effect = lower value 1.01 | locus YGL227W, strain vid30, stronger effect = lower value 1.02 | locus YGL240W, strain doc1, stronger effect = lower value 1.03 | locus YGL248W, strain PDE1, stronger effect = lower value 1.03 | locus YGL253W, strain hxk2, stronger effect = lower value 1.01 | locus YGR135W, strain pre9, stronger effect = lower value 1.09 | locus YGR229C, strain SMI1, stronger effect = lower value 0.965 | locus YGR252W, strain gcn5, stronger effect = lower value 1.08 | locus YHR013C, strain ard1, stronger effect = lower value 1.01 | locus YHR027C, strain rpn1, stronger effect = lower value 1.01 | locus YHR030C, strain SLT2, stronger effect = lower value 0.983 | locus YHR079C, strain IRE1 (second series), stronger effect = lower value 0.994 | locus YHR079C, strain IRE1, stronger effect = lower value 1.02 | locus YHR094C, strain hxt1, stronger effect = lower value 0.979 | locus YHR129C, strain ARP1, stronger effect = lower value 0.995 | locus YHR142W, strain chs7, stronger effect = lower value 0.998 | locus YHR200W, strain rpn10, stronger effect = lower value 1 | locus YIL066C, strain RNR3, stronger effect = lower value 0.98 | locus YIL073C, strain SPO22, stronger effect = lower value 1.07 | locus YIL125W, strain kgd1, stronger effect = lower value 0.984 | locus YIR030C, strain dcg1, stronger effect = lower value 0.992 | locus YJL092W, strain hpr5, stronger effect = lower value 1.01 | locus YJL095W, strain BCK1 (second series), stronger effect = lower value 1.02 | locus YJL095W, strain BCK1, stronger effect = lower value 1.07 and 0.997 | locus YJL115W, strain asf1, stronger effect = lower value 1.02 | locus YJL129C, strain trk1, stronger effect = lower value 0.997 | locus YJL134W, strain LCB3, stronger effect = lower value 0.993 | locus YJL154C, strain vps35, stronger effect = lower value 1 | locus YJL164C, strain tpk1, stronger effect = lower value 1.03 | locus YJL166W, strain qcr8, stronger effect = lower value 1 | locus YJL168C, strain set2, stronger effect = lower value 1 | locus YJL187C, strain SWE1 (second series), stronger effect = lower value 1.02 | locus YJL187C, strain SWE1, stronger effect = lower value 1.02 | locus YJR066W, strain TOR1, stronger effect = lower value 0.922 | locus YJR075W, strain HOC1, stronger effect = lower value 1.02 | locus YKL009W, strain mrt4, stronger effect = lower value 0.976 | locus YKL068W, stronger effect = lower value 0.989 | locus YKL085W, strain MDH1 (second series), stronger effect = lower value 0.995 | locus YKL085W, strain MDH1, stronger effect = lower value 0.995 | locus YKL160W, strain elf1, stronger effect = lower value 0.99 | locus YKL190W, strain CNB1, stronger effect = lower value 0.994 | locus YKR001C, strain vps1, stronger effect = lower value 0.993 | locus YKR026C, strain gcn3, stronger effect = lower value 0.996 | locus YKR091W, strain srl3, stronger effect = lower value 1.01 | locus YLL001W, strain dnm1, stronger effect = lower value 1.03 | locus YLL026W, stronger effect = lower value 1.02 | locus YLL041C, strain sdh2, stronger effect = lower value 1.01 | locus YLR027C, strain aat2, stronger effect = lower value 1.01 | locus YLR039C, strain RIC1, stronger effect = lower value 1.07 | locus YLR058C, strain SHM2, stronger effect = lower value 0.996 | locus YLR102C, strain apc9, stronger effect = lower value 0.995 | locus YLR113W, strain HOG1, stronger effect = lower value 1.03 | locus YLR221C, strain rsa3, stronger effect = lower value 1.01 | locus YLR258W, strain gsy2, stronger effect = lower value 1.03 | locus YLR262C, strain YPT6 (second series), stronger effect = lower value 0.976 | locus YLR268W, strain sec22, stronger effect = lower value 0.96 | locus YLR320W, strain mms22, stronger effect = lower value 1.02 | locus YLR330W, strain CHS5, stronger effect = lower value 0.992 | locus YLR342W, strain FKS1, stronger effect = lower value 1.01 | locus YLR357W, strain rsc2, stronger effect = lower value 1.04 | locus YLR370C, strain arc18, stronger effect = lower value 1.01 | locus YLR371W, strain rom2, stronger effect = lower value 1.01 | locus YLR384C, strain iki3, stronger effect = lower value 1.01 | locus YLR418C, strain cdc73, stronger effect = lower value 1.04 | locus YML016C, strain PPZ1, stronger effect = lower value 0.997 | locus YML032C, strain rad52, stronger effect = lower value 0.992 | locus YML120C, strain ndi1, stronger effect = lower value 1.02 | locus YML124C, strain tub3, stronger effect = lower value 0.992 | locus YMR058W, strain fet3, stronger effect = lower value 1.02 | locus YMR078C, strain ctf18, stronger effect = lower value 0.998 | locus YMR125W, strain sto1, stronger effect = lower value 1 | locus YMR129W, stronger effect = lower value 1.01 | locus YMR205C, strain PFK2, stronger effect = lower value 1.02 | locus YMR223W, strain ubp8, stronger effect = lower value 1.02 | locus YMR231W, strain pep5, stronger effect = lower value 1 | locus YMR307W, strain GAS1, stronger effect = lower value 1.06 | locus YNL067W, strain RPL9B, stronger effect = lower value 1.03 | locus YNL071W, strain lat1, stronger effect = lower value 1.01 | locus YNL128W, strain TEP1, stronger effect = lower value 0.984 | locus YNL153C, strain GIM3, stronger effect = lower value 1.03 | locus YNL183C, strain NPR1, stronger effect = lower value 0.924 | locus YNL209W, strain ssb2, stronger effect = lower value 1.01 | locus YNL233W, strain BNI4, stronger effect = lower value 1.06 | locus YNL248C, strain rpa49, stronger effect = lower value 1.01 | locus YNL250W, strain rad50, stronger effect = lower value 0.973 | locus YNL271C, strain bni1, stronger effect = lower value 0.987 | locus YNL298W, strain CLA4, stronger effect = lower value 1 | locus YNL307C, strain MCK1, stronger effect = lower value 1.04 | locus YNL322C, strain KRE1 (second series), stronger effect = lower value 1.01 | locus YNL322C, strain KRE1, stronger effect = lower value 0.988 | locus YNR049C, strain mso1, stronger effect = lower value 1.02 | locus YNR052C, strain pop2, stronger effect = lower value 1.04 | locus YOL006C, strain TOP1, stronger effect = lower value 1.06 | locus YOL012C, strain htz1 1 | locus YOL147C, strain pex11, stronger effect = lower value 0.99 | locus YOR001W, strain rrp6, stronger effect = lower value 1.01 | locus YOR061W, strain CKA2, stronger effect = lower value 0.972 | locus YOR069W, strain VPS5, stronger effect = lower value 1.01 | locus YOR070C, strain gyp1, stronger effect = lower value 1.03 | locus YOR080W, strain dia2, stronger effect = lower value 1 | locus YOR083W, strain WHI5, stronger effect = lower value 0.986 | locus YOR106W, strain vam3, stronger effect = lower value 1.01 | locus YOR136W, strain idh2, stronger effect = lower value 0.994 | locus YOR144C, strain elg1, stronger effect = lower value 0.988 | locus YOR184W, strain ser1, stronger effect = lower value 0.957 | locus YOR231W, strain MKK1, stronger effect = lower value 1.01 | locus YOR265W, strain rbl2, stronger effect = lower value 1.01 | locus YOR270C, strain vph1, stronger effect = lower value 0.999 | locus YOR290C, strain snf2, stronger effect = lower value 0.99 | locus YOR316C, strain cot1, stronger effect = lower value 1 | locus YPL051W, strain arl3, stronger effect = lower value 1 | locus YPL078C, strain atp4, stronger effect = lower value 1.01 | locus YPL106C, strain sse1, stronger effect = lower value 1.02 | locus YPL240C, strain hsp82, stronger effect = lower value 1.01 | locus YPL241C, strain CIN2, stronger effect = lower value 0.999 | locus YPL256C, strain CLN2, stronger effect = lower value 0.972 | locus YPR119W, strain clb2, stronger effect = lower value 0.993 | locus YPR141C, strain kar3, stronger effect = lower value 0.991 | locus YPR163C, strain tif3, stronger effect = lower value 0.994 | locus YPR167C, strain met16, stronger effect = lower value 0.999 | strain wtn01, stronger effect = lower value 0.984
